Assay outcomes from PubChem.
Rows were chosen to be rich in hits. Some 0.67% of all compounds tested hit in one or more screens of this group.
CaV13 ICDI inh: Disruptors of the CACNA1D IQ motif to Ca2+-dependent inactivation inhibitor domain association, primary screening, Förster resonance energy transfer in intact living …; AID 743397; inhibition, % at 12.3 µM; HEK cells, CFP/YFP FRET ICDI-IQ, plate reader, 10 min; percent FRET-ratio fall versus neutral wells; hit rate 0.098% among 340,000;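 active = mean replicate inhibition of at least 30% and at least 1% of replicates passing that level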;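 also: 0% = median of the neutral control wells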
NPR1 activator: GC-A (human) enzyme activation | P16066 | HEK293 GC-A cells, cGMP TR-FRET, EC30 ANP; 0% at EC30 ANP, 100% saturating ANP | activation, % at 10 µM | hit rate 0.14% among 370,000; in the data active = activation above about 40%
Rin1 Abl inh: blocks binding of human Rin1 to Abl; P00519+Q13671; TR-FRET Rin1/Abl binding, biochemical; inhibition, % at 7.35 µM; hit rate 0.4% among 360,000; in the data active = inhibition above about 5%, passing the limit was not always enough
Target sequence (P00519 whole entry, looked up): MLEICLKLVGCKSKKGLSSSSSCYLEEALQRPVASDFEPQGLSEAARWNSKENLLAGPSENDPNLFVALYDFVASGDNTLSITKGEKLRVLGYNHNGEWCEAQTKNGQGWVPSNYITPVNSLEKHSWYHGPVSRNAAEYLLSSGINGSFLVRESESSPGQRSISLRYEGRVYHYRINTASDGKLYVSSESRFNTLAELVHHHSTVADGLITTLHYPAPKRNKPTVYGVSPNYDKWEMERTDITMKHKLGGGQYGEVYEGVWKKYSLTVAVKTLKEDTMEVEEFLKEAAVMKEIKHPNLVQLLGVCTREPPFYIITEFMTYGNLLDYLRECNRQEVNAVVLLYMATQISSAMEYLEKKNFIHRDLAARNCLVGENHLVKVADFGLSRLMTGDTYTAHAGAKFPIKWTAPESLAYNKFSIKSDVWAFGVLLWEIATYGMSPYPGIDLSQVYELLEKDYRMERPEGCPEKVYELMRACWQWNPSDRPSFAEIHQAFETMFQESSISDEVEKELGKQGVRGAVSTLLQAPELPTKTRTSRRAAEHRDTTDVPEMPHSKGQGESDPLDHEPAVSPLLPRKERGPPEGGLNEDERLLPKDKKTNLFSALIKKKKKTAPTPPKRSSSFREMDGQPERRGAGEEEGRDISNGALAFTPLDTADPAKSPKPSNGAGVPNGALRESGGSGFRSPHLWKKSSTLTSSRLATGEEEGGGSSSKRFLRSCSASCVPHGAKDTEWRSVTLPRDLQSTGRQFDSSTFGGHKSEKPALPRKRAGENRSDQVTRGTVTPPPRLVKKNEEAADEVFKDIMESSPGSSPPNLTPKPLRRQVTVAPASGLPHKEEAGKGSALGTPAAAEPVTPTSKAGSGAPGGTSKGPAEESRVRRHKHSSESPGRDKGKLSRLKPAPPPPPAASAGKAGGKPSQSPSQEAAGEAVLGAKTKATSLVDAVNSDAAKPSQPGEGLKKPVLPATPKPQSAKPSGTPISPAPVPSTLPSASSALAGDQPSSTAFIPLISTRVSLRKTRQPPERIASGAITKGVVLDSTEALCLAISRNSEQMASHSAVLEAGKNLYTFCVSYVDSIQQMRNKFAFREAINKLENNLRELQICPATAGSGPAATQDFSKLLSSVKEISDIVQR
Target sequence (Q13671 whole entry, looked up): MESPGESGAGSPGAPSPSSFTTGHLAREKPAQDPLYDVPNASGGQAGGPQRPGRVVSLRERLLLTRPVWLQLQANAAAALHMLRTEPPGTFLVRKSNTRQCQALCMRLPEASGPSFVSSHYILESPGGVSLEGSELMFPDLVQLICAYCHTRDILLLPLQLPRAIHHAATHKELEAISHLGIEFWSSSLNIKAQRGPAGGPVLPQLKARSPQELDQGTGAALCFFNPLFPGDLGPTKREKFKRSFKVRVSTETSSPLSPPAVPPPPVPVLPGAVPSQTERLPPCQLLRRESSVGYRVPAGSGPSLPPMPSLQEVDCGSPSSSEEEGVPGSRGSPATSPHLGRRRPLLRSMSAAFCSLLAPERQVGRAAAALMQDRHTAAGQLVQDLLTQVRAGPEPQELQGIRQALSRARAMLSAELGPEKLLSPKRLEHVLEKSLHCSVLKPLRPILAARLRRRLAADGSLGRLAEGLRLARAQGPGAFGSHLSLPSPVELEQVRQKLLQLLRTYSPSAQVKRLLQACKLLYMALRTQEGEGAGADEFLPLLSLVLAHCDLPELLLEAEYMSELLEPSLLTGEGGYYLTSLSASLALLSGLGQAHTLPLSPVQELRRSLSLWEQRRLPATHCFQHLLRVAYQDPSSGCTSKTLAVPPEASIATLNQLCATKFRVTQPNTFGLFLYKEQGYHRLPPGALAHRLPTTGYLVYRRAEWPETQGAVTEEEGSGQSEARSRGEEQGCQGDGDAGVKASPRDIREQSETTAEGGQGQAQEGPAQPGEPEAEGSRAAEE
NPR2 activator: GC-B (human) receptor activation; P20594; HEK293-GC-B cells, CNP EC30, cGMP TR-FRET; 0% at EC30 CNP, 100% saturating CNP; activation, % at 10 µM; hit rate 0.11% among 370,000;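 active = activation at 10 µM reaching about 35% in either raw or pattern-adjusted values, limit read from the data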
Active calls of the source: *.

Results for COC(=O)[C@H](CC(C)C)N(Cc1cn(Cc2ccccc2)nn1)S(=O)(=O)c1ccc(F)cc1Br ?
NPR1 activator: -0.4; NPR2 activator: -1.9

Results for CC(=O)c1c(N)nc2n(c1=O)CCCCC2 ?
NPR1 activator: -1.1; Rin1 Abl inh: -1.8; NPR2 activator: 112.3*

Results for CCN(C[C@@H]1[C@@H](c2ccccc2)[C@H](CO)N1S(C)(=O)=O)C(=O)C1CCC1 ?
NPR1 activator: -2.5; NPR2 activator: 8.0

How did NC(=O)CCCn1c(C(=O)c2cc(Cl)c(N)c(Cl)c2)c2ccc([N+](=O)[O-])cc2[n+]1[O-] do in these assays?
CaV13 ICDI inh: -0.2; NPR1 activator: -5.5; Rin1 Abl inh: -5.4; NPR2 activator: 58.4*

What do the screens show for `Cc1ccc(S(=O)(=O)CCC(=O)NCc2ccc(Cl)cc2)cc1`?
CaV13 ICDI inh: -2.1; NPR1 activator: 2.8; Rin1 Abl inh: -1.8; NPR2 activator: 2.3

What do the screens show for `O=C(Cn1ncc2c3ccccc3n(Cc3ccccc3F)c2c1=O)N1CCN(c2ccccn2)CC1`?
CaV13 ICDI inh: -5.0; NPR1 activator: 21.8; Rin1 Abl inh: -1.1; NPR2 activator: 41.4*

Results for Cc1ccc(F)c(Cn2cnc3c(cnn3C(C)(C)C)c2=O)c1Cl ?
CaV13 ICDI inh: -3.7; NPR1 activator: 31.8; Rin1 Abl inh: -0.1; NPR2 activator: 38.0*

Results for COc1ccc(OCCNc2cc(N3CCCCC3)ccc2[N+](=O)[O-])cc1 ?
CaV13 ICDI inh: -4.2; NPR1 activator: 4.2; Rin1 Abl inh: -4.4; NPR2 activator: -0.5

Results for CC1CCCN(Cc2nc(Cc3ccccc3Cl)no2)C1 (stereo not drawn) ?
CaV13 ICDI inh: -5.5; NPR1 activator: 3.8; Rin1 Abl inh: -4.1; NPR2 activator: 6.9

How did CC(C)=CCC/C(C)=C/CN1C(=O)N(c2ccc(F)cc2)[C@H]2C[C@@H](c3ccccc3)[C@@H](C)[C@@H](C(=O)N3CCOCC3)C[C@H]21 do in these assays?
CaV13 ICDI inh: -4.9; NPR1 activator: -12.5; NPR2 activator: 12.9

What do the screens show for `O=S(=O)(O)c1cccc2c(N=Nc3ccc(O)c4ncccc34)cccc12`?
Rin1 Abl inh: 14.9*

What do the screens show for `Cc1ccc(CNc2nc(-c3cccs3)nc3ccccc23)cc1`?
CaV13 ICDI inh: -5.3; NPR1 activator: 29.6; Rin1 Abl inh: -0.8; NPR2 activator: 39.2*

Results for COCCn1c(=NC(=O)CSC(C)=O)sc2cc(OC)ccc21 ?
CaV13 ICDI inh: -3.2; NPR1 activator: -6.8; Rin1 Abl inh: -1.4; NPR2 activator: -6.3

Results for N/C(=N\OC(=O)c1ccc(Cl)c([N+](=O)[O-])c1)c1ccccc1 ?
CaV13 ICDI inh: -4.6; NPR1 activator: 46.3*; Rin1 Abl inh: 3.0; NPR2 activator: -3.7

What do the screens show for `COc1ccc(-c2nn(-c3ccccc3)cc2/C=N/NC(=S)NC(C)C)cc1OC`?
CaV13 ICDI inh: -5.5; NPR1 activator: 30.8; Rin1 Abl inh: -0.4; NPR2 activator: 41.9*

How did Nn1c(SCC(=O)N2CCCC2)nnc1-c1cccs1 do in these assays?
CaV13 ICDI inh: 32.9*; NPR1 activator: 1.3; Rin1 Abl inh: 0.4; NPR2 activator: 5.7

What do the screens show for `CN(C)c1ccc(NC(=S)OC2CCC23CCC(c2ccccc2)CC3)cc1` (stereo not drawn)?
NPR1 activator: -7.5; NPR2 activator: -0.1

Results for CCCCSc1nc2c([nH]1)c(=S)n(C)c(=O)n2C ?
CaV13 ICDI inh: -6.0; NPR1 activator: 33.9; Rin1 Abl inh: -3.4; NPR2 activator: 37.0*

How did Cc1ccccc1-c1nnc2c3ccccc3c(C)nn12 do in these assays?
NPR1 activator: -0.4; Rin1 Abl inh: 0.1; NPR2 activator: -1.5

Results for CCCCC(CC)C(=O)Oc1ccc(O)c(C(C)(C)C)c1 (stereo not drawn) ?
CaV13 ICDI inh: -5.2; NPR1 activator: -6.6; Rin1 Abl inh: 9.2*; NPR2 activator: 4.2

How did N/C(=N\OC(=O)c1ccc(Cl)c([N+](=O)[O-])c1)c1ccccn1 do in these assays?
CaV13 ICDI inh: 5.5; NPR1 activator: 2.2; Rin1 Abl inh: -2.7; NPR2 activator: -4.5

Results for C/C=C/C(=O)N1CCc2cc(S(=O)(=O)N(C)Cc3ccco3)ccc21 ?
NPR1 activator: -4.9; NPR2 activator: 1.8

What do the screens show for `C[C@H]1Cn2nnc(-c3ccccc3)c2Cn2c3ccccc3c(=O)n21`?
NPR1 activator: -5.7; NPR2 activator: -9.2

Results for COc1ccc(-c2nc3ccccc3n2Cc2ccc(C)cc2)cc1 ?
CaV13 ICDI inh: -0.1; NPR1 activator: 63.1*; Rin1 Abl inh: -6.5; NPR2 activator: 48.4*

What do the screens show for `O=C1C=CC(=O)N1CCCCCCCCCCN1C(=O)C=CC1=O`?
CaV13 ICDI inh: -6.7; NPR1 activator: 29.9; Rin1 Abl inh: 6.2; NPR2 activator: 44.3*

How did Cn1c(CNc2ccccc2F)nc2ccccc21 do in these assays?
NPR1 activator: -2.0; NPR2 activator: -5.9

How did O=c1oc2c(O)c(O)cc3c(=O)oc4c(O)c(O)cc1c4c23 do in these assays?
Rin1 Abl inh: 60.5*

Results for O=C1ON=C(c2ccccc2)/C1=C/c1ccco1 ?
CaV13 ICDI inh: -6.6; NPR1 activator: 35.9; Rin1 Abl inh: 1.4; NPR2 activator: 35.4*

What do the screens show for `CC1(C)Cc2c(c(-c3ccco3)nc3sc4c(NCCN5CCOCC5)ncnc4c23)CO1`?
CaV13 ICDI inh: 2.6; NPR1 activator: 16.6; Rin1 Abl inh: -2.2; NPR2 activator: 2.9

How did Cn1c(Cn2c(=O)sc3ccccc32)nnc1SCC(=O)N1CCOCC1 do in these assays?
CaV13 ICDI inh: -4.9; NPR1 activator: 1.7; Rin1 Abl inh: -0.4; NPR2 activator: 2.8

What do the screens show for `Cc1ccc(-n2c(SCC(=O)c3ccc(O)c(O)c3)nnc2-c2ccccc2)cc1`?
NPR1 activator: -2.3; NPR2 activator: -2.5

Results for CCCOc1ccccc1/C=C1\SC(N)=NC1=O ?
CaV13 ICDI inh: 43.5*; NPR1 activator: -2.6; Rin1 Abl inh: -2.9; NPR2 activator: 2.8

How did C=CCN1C/C(=C/c2ccccc2)N2C(=O)CC(c3ccccc3)N=C12 (stereo not drawn) do in these assays?
NPR1 activator: -4.5; NPR2 activator: -7.1

How did Cc1cccc(OCc2nnc(SCC(=O)N3CCCCC3)o2)c1 do in these assays?
CaV13 ICDI inh: -3.7; NPR1 activator: 3.3; Rin1 Abl inh: 2.3; NPR2 activator: 0.9

Results for Cc1ccccc1N1CCN(Cc2nc(Cc3ccccc3)no2)CC1 ?
CaV13 ICDI inh: -1.7; NPR1 activator: 1.2; Rin1 Abl inh: -0.9; NPR2 activator: 7.8

Results for O=C(NCc1ccccc1Cl)O[C@H]1CC[C@@]23CCCN2C(=O)CCC[C@H]3C1 ?
NPR1 activator: 1.7; NPR2 activator: -3.0

What do the screens show for `O=C(NS(=O)(=O)c1ccc(Cl)s1)c1ccccc1`?
CaV13 ICDI inh: 46.2*; NPR1 activator: -0.1; Rin1 Abl inh: -2.7; NPR2 activator: 1.9

What do the screens show for `[O-]/[N+](=C/c1ccccc1)c1ccccc1`?
CaV13 ICDI inh: 45.5*; NPR1 activator: 0.9; Rin1 Abl inh: 2.8; NPR2 activator: 2.2
